# Results as given in PubChem BioAssay (NCATS).
# “And” between values parts separate entries of the source, which are not always exact repeats. Equal values may be shown once. Records with an inconclusive call do not appear. A call without a number means that no potency is given here. The source made the active and inactive calls. Unless noted, the call rests on the fitted dose curve.
# Key:
# [1] = biological target: Estrogen receptor (Homo sapiens) (UniProt P03372); assay: qHTS assay for small molecule agonists of estrogen receptor alpha signaling (AID 588514); further: nearly all actives have a fitted effect of over 70% in size
# How it was run: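 Efficacy is expressed against 20 nM 17-beta-estradiol (100%) and DMSO basal (0%); EC50 from Hill equation. Assay: beta-lactamase reporter in ER-alpha-UAS-bla HEK 293 cells, 18 h compound incubation, CCF4 detection.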
# [2] = biological target: Glucocorticoid receptor (Homo sapiens) (UniProt P04150); assay: qHTS assay for small molecule agonists of glucocorticoid receptor signaling (AID 588532; active means well fitted curve in the direction sought with a large enough effect in the signal ratio, with a control signal flat; the % refers to the signal ratio); details: HeLa MMTV-bla, beta-lactamase ratio, agonist, 18 h; stronger effect = higher value; percent of dexamethasone control, DMSO zero
# How it was run: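 MMTV-bla HeLa, beta-lactamase reporter; medium with 1% charcoal/dextran-stripped FBS; cpds up to 92 uM, 18 h, 37 C; CCF4 readout 460/530 nm; Hill fit → EC50, efficacy vs 0.1 uM dexamethasone = 100%.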
# [3] = biological target: Glucocorticoid receptor (Homo sapiens) (UniProt P04150); assay: qHTS assay for small molecule antagonists of glucocorticoid receptor signaling (AID 588533; active means well fitted inhibition curve with a large enough effect in the signal ratio, with a control signal flat, not every such curve was filed as active; the % refers to the signal ratio;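 further: cells stimulated with 2 nM dexamethasone as agonist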; further: potency means the concentration at half of the fitted maximal effect)
# How it was run: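 Antagonist-mode qHTS: compound titrations added to GRE-bla HeLa cells, then dexamethasone 2 nM final; 18 h, 37 C. CCF4 FRET fluorescence normalized to dexamethasone and DMSO; IC50 from Hill fit.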
# [4] = biological target: Peroxisome proliferator-activated receptor gamma (Homo sapiens) (UniProt P37231); assay: qHTS assay for small molecule agonists of peroxisome proliferator-activated receptor gamma signaling (AID 588536; active means well fitted curve in the direction sought with a large enough effect in the signal ratio, with a control signal flat, not every such curve was filed as active; the % refers to the signal ratio)
# How it was run: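 Using GeneBLAzer HEK293 cells, response was quantified by CCF4 fluorescence and normalized between basal DMSO (0%) and rosiglitazone 2 uM (100%); curves yielded half-maximal stimulation concentration and efficacy.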
# [5] = biological target: Peroxisome proliferator-activated receptor gamma (Homo sapiens) (UniProt P37231); assay: qHTS assay for small molecule antagonists of peroxisome proliferator-activated receptor gamma signaling (AID 588537; active means well fitted inhibition curve with a large enough effect in the signal ratio, with a control signal flat, not every such curve was filed as active; the % refers to the signal ratio; further: potency means the concentration at half of the fitted maximal effect)
# How it was run: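 Compounds are tested as concentration series for inhibition of rosiglitazone-driven (50 nM) reporter expression in GeneBLAzer PPAR-gamma-UAS-bla HEK293 cells. After 16 h at 37 C, CCF4 substrate is added for 2 h at room temperature and blue/green fluorescence is measured.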
# [6] = biological target: Vitamin D3 receptor (Homo sapiens) (UniProt P11473); assay: qHTS assay for small molecule antagonists of vitamin D receptor signaling (AID 588541); further: potency means the concentration at half of the fitted maximal effect
# How it was run: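 VDR-UAS-bla HEK293T cells (2000/well, 2% charcoal-stripped FBS) were treated with titrated compounds plus 1-alpha,25-dihydroxyvitamin D3 (50 nM or 3 nM final) for 16 h at 37 C. CCF4 beta-lactamase fluorescence was read; Hill fits gave IC50.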
# [7] = biological target: Vitamin D3 receptor (Homo sapiens) (UniProt P11473); assay: qHTS assay for small molecule agonists of vitamin D receptor signaling (AID 588543)
# How it was run: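 GeneBLAzer VDR-UAS-bla HEK293T cells in 2% charcoal-stripped FBS medium were dosed with compound titrations for 16 h at 37 °C; CCF4 β-lactamase readout (405 nm ex, 460/530 nm em). EC50 and efficacy from Hill fits, normalized to 50 nM calcitriol (100%) and DMSO (0%).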
# [8] = qHTS assay for small molecule agonists of retinoid X receptor alpha signaling (AID 588544); details: HEK293T RXRa-UAS-bla, beta-lactamase reporter, 18 h; 530 nm emission
# [9] = biological target: Retinoic acid receptor RXR-alpha (Homo sapiens) (UniProt P19793); assay: as above
# [10] = qHTS assay for small molecule antagonists of retinoid X receptor alpha signaling (AID 588546); details: HEK293T RXRa-UAS-bla, beta-lactamase ratio, antagonist mode; measured here: W530 green channel, cytotoxicity proxy;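 further: cells stimulated with 9-cis-retinoic acid as agonist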
# How it was run: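 Beta-lactamase reporter inhibition, read as CCF4 fluorescence ratio (ex 405, em 460/530 nm) after 2 h at RT. HEK293T UAS-bla cells, 2500/well, were stimulated with 9-cis-RA at 500 or 100 nM final alongside test compound for 18 h at 37 C.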
# [11] = biological target: Thyroid hormone receptor beta (Homo sapiens) (UniProt P10828); assay: qHTS assay for small molecule antagonists of thyroid hormone receptor beta signaling (AID 588547; active means well fitted inhibition curve with a large enough effect in the signal ratio, with a control signal flat, not every such curve was filed as active; the % refers to the signal ratio;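 further: cells stimulated with 0.4 nM T3 agonist during compound exposure; series mostly up to about 77 µM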); details: TR-UAS-bla HEK293, beta-lactamase ratio, antagonist mode, 18 h
# How it was run: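 TR-UAS-bla GripTite HEK293 cells in 2% charcoal/dextran FBS medium were preincubated 4 h at 37 C, given compound (0.59 nM to 92 uM) plus 0.4 nM T3 (final) for 18 h, then CCF4 for 2 h at RT; Hill fit gave IC50.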
# [12] = biological target: Luciferin 4-monooxygenase (Photinus pyralis) (UniProt P08659); assay: Biochemical firefly luciferase enzyme assay for NPC (AID 624030; active means well fitted inhibition curve with a large enough effect; further: nearly all actives have a fitted effect of over 70% in size; further: potency means the concentration at half of the fitted maximal effect)
# How it was run: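 Counter-screen for direct inhibition of the luciferase enzyme by approved-drug library compounds, run at 10 nM enzyme in 50 mM Tris acetate (final). Luminescence was read within 5 min of enzyme-buffer addition and normalized to PTC124 versus DMSO (0%).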
# [13] = biological target: Androgen receptor (Homo sapiens) (UniProt P10275); assay: qHTS assay for small molecule agonists of androgen receptor signaling (AID 588515; active means well fitted curve in the direction sought with a large enough effect in the signal ratio, with a control signal flat; the % refers to the signal ratio); details: AR-UAS-bla HEK293, beta-lactamase ratio, agonist 16 h; stronger effect = higher value
# How it was run: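 Stimulation of an AR-responsive β-lactamase reporter in GripTite HEK293 cells was measured after 16 h compound exposure at 37 °C, via CCF4 fluorescence after 2 h RT. EC50 from Hill fits, normalized to R1881 at 30 nM.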
# [14] = biological target: Androgen receptor (Homo sapiens) (UniProt P10275); assay: qHTS assay for small molecule antagonists of androgen receptor signaling (AID 588516; active means well fitted curve in the direction sought with a large enough effect in the signal ratio, with a control signal flat, not every such curve was filed as active; the % refers to the signal ratio; further: potency means the concentration at half of the fitted maximal effect)
# How it was run: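 AR-UAS-bla-GripTite HEK 293 cells (2000/well, 5 h at 37 C) received compound titrations, then R1881 at 10 nM final; after 16 h at 37 C, CCF4 dye 2 h RT, beta-lactamase fluorescence read; IC50 from Hill fits.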
# [15] = biological target: Peroxisome proliferator-activated receptor delta (Homo sapiens) (UniProt Q03181); assay: qHTS assay for small molecule agonists of peroxisome proliferator-activated receptor delta signaling (AID 588534)
# How it was run: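 Agonist-mode qHTS; reporter cells, 5 hrs 37 C pre-incubation; compound titration, 18 hrs 37 C; CCF4 dye, 2 hrs RT; fluorescence read. EC50/efficacy via Hill fit.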
# [16] = qHTS assay for small molecule antagonists of peroxisome proliferator-activated receptor delta signaling (AID 588535; active means well fitted inhibition curve with a large enough effect in the signal ratio, with a control signal flat, not every such curve was filed as active; the % refers to the signal ratio; further: potency means the concentration at half of the fitted maximal effect;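 on max response: cells co-treated with a PPAR-delta agonist as stimulator during compound exposure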); details: HEK293T PPARd-UAS-bla, beta-lactamase FRET ratio, 18 h; 460 nm channel
# How it was run: (§1)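 Inhibition of PPAR-delta response element-driven beta-lactamase expression is measured in HEK293T cells exposed to a compound titration series for 18 hrs at 37 C. Half-maximal inhibition comes from Hill equation fitting.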
# [17] = biological target: Peroxisome proliferator-activated receptor delta (Homo sapiens) (UniProt Q03181); assay: as above
# How it was run: as §1
# [18] = biological target: Voltage-gated inwardly rectifying potassium channel KCNH2 (Homo sapiens) (UniProt Q12809); assay: qHTS Assay for Small Molecule Inhibitors of the Human hERG Channel Activity (AID 588834; active means well fitted inhibition curve with a large enough effect;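 further: lower thallium flux fluorescence means stronger hERG block; nearly all actives have a fitted effect of over 50% in size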; further: potency means the concentration at half of the fitted maximal effect)
# How it was run: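 In hERG-transduced U2OS cells, dye-loaded for 1 hr at room temperature in dark, test compounds incubated 10 min at 37 °C before thallium stimulation. AC50 values derived by Hill modelling of concentration-response.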
# [19] = biological target: Bile acid receptor (Homo sapiens) (UniProt Q96RI1); assay: qHTS assay for small molecule antagonists of farnesoid X receptor signaling (AID 588526)
# How it was run: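 Concentration-response titrations were fitted to the Hill equation for half-maximal inhibition and maximal response, with data normalised to 50 uM chenodeoxycholic acid and DMSO control wells. Cells: FXR-UAS-bla HEK293T, dialyzed FBS.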
# Sequence of Peroxisome proliferator-activated receptor delta (Homo sapiens) (Q03181 whole entry, looked up): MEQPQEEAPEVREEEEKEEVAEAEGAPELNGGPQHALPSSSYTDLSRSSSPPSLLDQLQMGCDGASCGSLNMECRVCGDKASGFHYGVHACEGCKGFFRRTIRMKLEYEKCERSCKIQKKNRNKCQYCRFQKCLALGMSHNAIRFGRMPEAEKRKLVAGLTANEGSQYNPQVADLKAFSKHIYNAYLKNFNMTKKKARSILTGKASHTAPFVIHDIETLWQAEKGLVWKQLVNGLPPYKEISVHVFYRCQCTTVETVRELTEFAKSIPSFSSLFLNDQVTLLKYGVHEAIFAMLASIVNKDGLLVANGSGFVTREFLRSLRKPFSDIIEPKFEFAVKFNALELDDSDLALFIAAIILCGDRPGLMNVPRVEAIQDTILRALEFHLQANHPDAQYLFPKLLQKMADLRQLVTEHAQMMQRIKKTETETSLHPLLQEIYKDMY
# Sequence of Estrogen receptor (Homo sapiens) (P03372 whole entry, looked up): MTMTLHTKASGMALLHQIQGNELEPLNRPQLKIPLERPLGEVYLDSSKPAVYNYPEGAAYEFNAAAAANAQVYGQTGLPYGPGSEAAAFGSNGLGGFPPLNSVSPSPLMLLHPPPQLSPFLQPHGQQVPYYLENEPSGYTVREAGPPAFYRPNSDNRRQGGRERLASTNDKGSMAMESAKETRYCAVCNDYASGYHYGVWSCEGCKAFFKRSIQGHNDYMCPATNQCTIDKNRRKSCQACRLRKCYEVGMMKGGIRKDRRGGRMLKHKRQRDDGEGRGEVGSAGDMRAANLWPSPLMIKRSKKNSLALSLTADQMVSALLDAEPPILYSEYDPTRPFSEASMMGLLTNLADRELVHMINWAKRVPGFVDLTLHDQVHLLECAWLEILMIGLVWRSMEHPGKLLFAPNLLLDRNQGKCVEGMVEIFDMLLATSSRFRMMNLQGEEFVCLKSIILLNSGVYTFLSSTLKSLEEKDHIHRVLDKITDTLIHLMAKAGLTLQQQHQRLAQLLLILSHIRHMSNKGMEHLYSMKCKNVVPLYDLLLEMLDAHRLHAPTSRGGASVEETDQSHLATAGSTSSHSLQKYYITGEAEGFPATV
# Sequence of Voltage-gated inwardly rectifying potassium channel KCNH2 (Homo sapiens) (Q12809 whole entry, looked up): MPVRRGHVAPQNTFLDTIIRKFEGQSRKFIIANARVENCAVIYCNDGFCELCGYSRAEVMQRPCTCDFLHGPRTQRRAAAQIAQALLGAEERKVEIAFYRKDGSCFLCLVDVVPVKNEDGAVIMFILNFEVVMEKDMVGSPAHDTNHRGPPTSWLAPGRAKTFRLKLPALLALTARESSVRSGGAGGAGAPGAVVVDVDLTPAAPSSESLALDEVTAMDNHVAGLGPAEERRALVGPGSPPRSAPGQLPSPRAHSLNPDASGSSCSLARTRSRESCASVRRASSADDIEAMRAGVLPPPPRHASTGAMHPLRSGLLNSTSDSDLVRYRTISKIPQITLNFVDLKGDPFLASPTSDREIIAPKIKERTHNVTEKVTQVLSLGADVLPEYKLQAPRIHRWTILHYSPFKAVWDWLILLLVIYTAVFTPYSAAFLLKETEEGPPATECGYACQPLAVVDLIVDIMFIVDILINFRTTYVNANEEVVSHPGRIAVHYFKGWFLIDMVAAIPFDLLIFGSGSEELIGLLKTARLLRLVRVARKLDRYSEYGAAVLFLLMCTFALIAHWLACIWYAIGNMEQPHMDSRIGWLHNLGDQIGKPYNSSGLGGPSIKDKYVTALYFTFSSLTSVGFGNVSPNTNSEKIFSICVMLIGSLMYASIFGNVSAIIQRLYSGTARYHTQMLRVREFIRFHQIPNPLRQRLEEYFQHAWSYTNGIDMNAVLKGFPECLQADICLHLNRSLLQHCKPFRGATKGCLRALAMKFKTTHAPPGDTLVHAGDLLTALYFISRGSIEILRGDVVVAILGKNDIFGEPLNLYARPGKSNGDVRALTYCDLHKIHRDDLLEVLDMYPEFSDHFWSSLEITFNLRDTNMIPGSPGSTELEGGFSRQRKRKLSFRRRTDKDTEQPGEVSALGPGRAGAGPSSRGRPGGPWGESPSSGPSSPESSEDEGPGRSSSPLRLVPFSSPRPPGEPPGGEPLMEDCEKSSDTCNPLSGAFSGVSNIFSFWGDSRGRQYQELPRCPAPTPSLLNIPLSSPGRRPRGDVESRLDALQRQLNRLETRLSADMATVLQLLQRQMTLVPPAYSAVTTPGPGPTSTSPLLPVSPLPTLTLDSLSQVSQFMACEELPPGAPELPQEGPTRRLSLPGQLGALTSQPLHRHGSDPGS
# Sequence of Thyroid hormone receptor beta (Homo sapiens) (P10828 whole entry, looked up): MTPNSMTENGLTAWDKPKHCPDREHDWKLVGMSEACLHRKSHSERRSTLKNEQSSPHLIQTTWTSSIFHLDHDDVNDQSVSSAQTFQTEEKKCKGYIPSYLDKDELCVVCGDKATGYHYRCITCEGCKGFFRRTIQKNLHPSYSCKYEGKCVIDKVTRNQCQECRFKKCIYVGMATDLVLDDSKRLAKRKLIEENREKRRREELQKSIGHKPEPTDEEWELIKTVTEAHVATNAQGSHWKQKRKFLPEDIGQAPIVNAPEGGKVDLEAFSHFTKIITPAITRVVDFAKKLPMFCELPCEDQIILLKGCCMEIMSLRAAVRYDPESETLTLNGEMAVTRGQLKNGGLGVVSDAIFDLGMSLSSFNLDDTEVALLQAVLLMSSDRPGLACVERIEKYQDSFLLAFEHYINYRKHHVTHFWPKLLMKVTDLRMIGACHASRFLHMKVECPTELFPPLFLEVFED
# Sequence of Androgen receptor (Homo sapiens) (P10275 whole entry, looked up): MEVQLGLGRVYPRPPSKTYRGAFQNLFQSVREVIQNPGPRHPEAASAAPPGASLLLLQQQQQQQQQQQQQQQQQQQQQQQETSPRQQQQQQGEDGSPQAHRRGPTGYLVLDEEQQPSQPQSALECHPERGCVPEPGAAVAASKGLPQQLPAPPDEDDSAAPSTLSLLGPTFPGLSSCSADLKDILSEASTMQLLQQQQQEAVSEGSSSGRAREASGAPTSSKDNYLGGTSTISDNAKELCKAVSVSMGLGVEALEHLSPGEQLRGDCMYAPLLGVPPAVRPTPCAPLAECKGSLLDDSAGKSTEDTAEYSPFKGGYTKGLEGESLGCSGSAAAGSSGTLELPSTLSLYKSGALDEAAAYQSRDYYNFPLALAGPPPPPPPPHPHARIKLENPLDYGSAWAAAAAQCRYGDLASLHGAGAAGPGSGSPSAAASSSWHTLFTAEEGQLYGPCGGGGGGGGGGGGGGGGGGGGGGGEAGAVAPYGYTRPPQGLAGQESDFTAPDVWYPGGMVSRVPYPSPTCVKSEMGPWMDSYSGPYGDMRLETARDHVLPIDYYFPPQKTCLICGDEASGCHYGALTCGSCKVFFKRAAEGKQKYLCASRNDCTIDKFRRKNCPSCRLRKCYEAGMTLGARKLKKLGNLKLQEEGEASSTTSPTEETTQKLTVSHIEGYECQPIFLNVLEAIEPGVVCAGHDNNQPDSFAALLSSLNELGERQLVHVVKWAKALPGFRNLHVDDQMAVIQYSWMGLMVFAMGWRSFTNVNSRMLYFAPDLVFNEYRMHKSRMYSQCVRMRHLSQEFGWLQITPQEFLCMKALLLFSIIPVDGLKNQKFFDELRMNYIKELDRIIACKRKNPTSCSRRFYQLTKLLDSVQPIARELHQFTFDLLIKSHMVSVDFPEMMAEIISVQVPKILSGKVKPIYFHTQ
# Sequence of Luciferin 4-monooxygenase (Photinus pyralis) (P08659 whole entry, looked up): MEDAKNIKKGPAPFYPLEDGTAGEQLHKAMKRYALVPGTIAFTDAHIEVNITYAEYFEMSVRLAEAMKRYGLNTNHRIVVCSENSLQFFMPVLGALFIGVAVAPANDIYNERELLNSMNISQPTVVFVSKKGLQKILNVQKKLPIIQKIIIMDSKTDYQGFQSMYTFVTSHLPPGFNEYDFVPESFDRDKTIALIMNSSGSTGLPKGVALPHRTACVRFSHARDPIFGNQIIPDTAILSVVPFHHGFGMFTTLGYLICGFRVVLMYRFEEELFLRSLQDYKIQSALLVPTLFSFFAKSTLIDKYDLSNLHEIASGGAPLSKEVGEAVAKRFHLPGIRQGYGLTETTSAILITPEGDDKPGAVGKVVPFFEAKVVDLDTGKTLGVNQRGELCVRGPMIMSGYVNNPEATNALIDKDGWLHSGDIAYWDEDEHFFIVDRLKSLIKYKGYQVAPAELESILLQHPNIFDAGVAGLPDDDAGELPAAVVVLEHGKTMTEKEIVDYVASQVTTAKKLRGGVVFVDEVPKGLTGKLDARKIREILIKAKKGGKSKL
# Sequence of Vitamin D3 receptor (Homo sapiens) (P11473 whole entry, looked up): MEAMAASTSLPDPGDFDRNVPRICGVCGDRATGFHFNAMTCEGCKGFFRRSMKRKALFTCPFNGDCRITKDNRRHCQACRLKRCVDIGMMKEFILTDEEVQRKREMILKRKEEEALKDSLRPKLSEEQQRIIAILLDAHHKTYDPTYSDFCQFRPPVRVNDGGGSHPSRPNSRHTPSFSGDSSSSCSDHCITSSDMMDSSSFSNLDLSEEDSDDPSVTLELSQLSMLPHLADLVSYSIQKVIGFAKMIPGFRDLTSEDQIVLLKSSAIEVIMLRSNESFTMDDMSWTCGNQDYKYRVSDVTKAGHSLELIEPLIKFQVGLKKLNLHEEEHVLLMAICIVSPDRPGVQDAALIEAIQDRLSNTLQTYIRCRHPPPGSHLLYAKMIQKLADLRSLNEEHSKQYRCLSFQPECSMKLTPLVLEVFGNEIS
# Sequence of Retinoic acid receptor RXR-alpha (Homo sapiens) (P19793 whole entry, looked up): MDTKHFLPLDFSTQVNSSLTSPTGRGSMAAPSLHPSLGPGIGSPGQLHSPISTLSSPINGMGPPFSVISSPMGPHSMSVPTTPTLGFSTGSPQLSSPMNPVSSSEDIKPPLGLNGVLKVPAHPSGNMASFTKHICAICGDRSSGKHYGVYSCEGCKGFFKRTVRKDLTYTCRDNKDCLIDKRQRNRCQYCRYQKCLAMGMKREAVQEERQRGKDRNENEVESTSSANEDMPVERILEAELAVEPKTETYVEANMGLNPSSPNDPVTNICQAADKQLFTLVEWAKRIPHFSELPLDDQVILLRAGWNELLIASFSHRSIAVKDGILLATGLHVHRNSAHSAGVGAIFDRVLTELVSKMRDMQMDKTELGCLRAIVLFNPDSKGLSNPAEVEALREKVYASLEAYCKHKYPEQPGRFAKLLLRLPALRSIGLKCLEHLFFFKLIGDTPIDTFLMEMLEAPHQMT
Compound,outcome [1],activation [2],Potency [3],outcome [4],Potency [5],Potency [6],outcome [7],max response [8],Potency [9],max response [10],activity change % (negative = inhibition) [11],Potency [12],activation [13],Potency [14],outcome [15],max response [16],Potency [17],Potency [18],outcome [19]
C=CCC1=C(C)C(OC(=O)C2C(C=C(C)C)C2(C)C)CC1=O (stereo not given),inactive,11.4% (inactive) and 2.61% (inactive),inactive,inactive,inactive,inactive,inactive,-5.66%,inactive,-13.5% and -4.99%,-24.8% (inactive) and -17.8% (inactive),inactive,–,–,–,–,–,–,–
O=C(O)CCCOc1ccc(Cl)cc1Cl,–,–,–,–,inactive,–,inactive,–,–,17.8%,12.5% (inactive),–,-19.7% (inactive),inactive,–,–,–,–,–
CCCCCCCCc1ccc(O)cc1,–,0.354% (inactive) and -8.06% (inactive),–,inactive,inactive,inactive,inactive,-5.76% and -13.1%,inactive,-5.97%,–,–,-7.85% (inactive) and -15.7% (inactive),–,inactive,-43.1% and -32.6%,inactive,inactive,–
CCCCCC[C@H]1C(=O)O[C@H](C)[C@H](NC(=O)c2cccc(NC=O)c2O)C(=O)O[C@@H](C)[C@@H]1OC(=O)CC(C)C,inactive,-11.1% (inactive),–,–,–,–,–,–,–,–,–,–,–,–,–,–,–,–,–
CCO/N=C(\CC)C1=C(O)CC(c2c(C)cc(C)cc2C)CC1=O (stereo not given),inactive,-3.56% (inactive),inactive,–,inactive,inactive,inactive,–,–,-8.17%,5.1% (inactive),–,-1.77% (inactive),inactive,inactive,11.4%,inactive,–,inactive
O=S(=O)(c1ccc(Cl)cc1)c1ccc(Cl)cc1,inactive,-2.41% (inactive) and 8.97% (inactive),inactive,inactive,–,inactive,inactive,-4.56% and -1.98%,inactive,-9.45% and -15.5% and -9.97%,9.09% (inactive) and 5.78% (inactive) and 14.1% (inactive),inactive,–,–,inactive,-8.84% and -18.1% and 9.46%,inactive,44.7 µM (active),–
OCCCBr,inactive,-1.2% (inactive),inactive,inactive,inactive,inactive,inactive,-10.8%,inactive,-9.62%,-1.82% (inactive),inactive,–,–,–,–,–,inactive,–
O=[N+]([O-])c1cc([N+](=O)[O-])c2ccccc2c1,–,-0.539% (inactive),–,inactive,inactive,inactive,inactive,-2.69%,inactive,-9.65%,-11.2% (inactive),inactive,-1.64% (inactive),–,inactive,44.3%,inactive,–,–
CC(C)(O)C(=O)Nc1ccc([N+](=O)[O-])c(C(F)(F)F)c1,inactive,–,–,–,–,–,inactive,11.6%,inactive,15.1%,23.5% (inactive),–,–,–,–,–,–,inactive,–
O=C(O)C(Cl)Cl,inactive,-0.327% (inactive),inactive,inactive,inactive,–,–,-16% and 3.52%,inactive,-11.2% and -3.76%,0.759% (inactive) and 14.6% (inactive),inactive,–,–,inactive,-4.92%,inactive,inactive,–
C1CCC(NC2CCCCC2)CC1,inactive,3.43% (inactive) and -1% (inactive) and -4.74% (inactive),inactive,inactive,inactive,inactive,inactive,-15% and -1.01% and -0.218%,inactive,-3.33% and -12% and -7.77%,-2.7% (inactive) and -4.6% (inactive) and 5.65% (inactive),inactive,–,–,inactive,10% and 0.455%,inactive,inactive,–
CC(=O)[O][Hg][c]1ccccc1,–,23.7% (inactive),0.141 µM (active),–,–,1.58 µM (active) and 2.51 µM (active),–,–,–,–,–,2.56 µM (active),–,2.24 µM (active),–,-98.8%,2.82 µM (active),14.1 µM (active) and 25.1 µM (active),–
COc1nn(CSP(=S)(OC)OC)c(=O)s1,inactive,12.2% (inactive),inactive,–,–,inactive,inactive,–,–,–,–,–,–,–,inactive,–,–,–,inactive
O=[N+]([O-])c1c(Cl)c(Cl)cc(Cl)c1Cl,inactive,–,–,inactive,15.8 µM (active),inactive,inactive,-2.76%,inactive,-4.05%,-0.964% (inactive),inactive,–,–,inactive,-4.54%,inactive,inactive,inactive
Nc1ccc(Cl)cc1N,–,0.0302% (inactive) and -3.42% (inactive),inactive,inactive,–,inactive,inactive,13.9%,inactive,11.5% and -1.67%,-20.8% (inactive),3.32 µM (active),-2.06% (inactive),inactive,–,–,–,39.8 µM (active),inactive
CCCCC(CC)COC(=O)c1ccccc1C(=O)OCC(CC)CCCC (stereo not given),inactive,0.194% (inactive) and -1.46% (inactive),inactive,inactive,inactive,inactive,inactive,-20.4% and -8.96%,inactive,-12.5% and -12.9%,-25.5% (inactive) and -4.42% (inactive),inactive,–,–,inactive,-2.79% and 33.6%,inactive,inactive,inactive
O=[N+]([O-])/N=C1\NCCN1Cc1ccc(Cl)nc1,inactive,6.65% (inactive),inactive,inactive,inactive,inactive,–,-17.3%,inactive,-10.6%,–,–,8.09% (inactive),inactive,–,–,–,inactive,inactive
